According to PubChem BioAssay (NCI):
Compounds without any hit were thinned out: in the full panel of roughly 79,000, 15% have a hit. The source made the active and inactive calls. No stated cut-off is given here; in the data, active means growth inhibition above about 70%; inactive means the rest.

Columns and labels:
[1] = NCI Yeast Anticancer Drug Screen. Data for the rad50 strain (AID 155);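 further: 0% = growth of vehicle-only cultures of the same strain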; conditions: S. cerevisiae rad50 strain growth inhibition; at 50.0 µM; active compounds read high
Method in brief: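 Growth of the mutant yeast was measured after compound exposure and referenced to vehicle-treated cultures.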

[2] = NCI Yeast Anticancer Drug Screen. Data for the mec2-1 strain (AID 157); conditions: S. cerevisiae mec2-1 strain, at 50.0 µM, active compounds read high
Method in brief: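 Growth inhibition is read against vehicle-treated controls after compound exposure of the mec2-1 yeast strain, which is defective in DNA damage repair or cell cycle control.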

[3] = NCI Yeast Anticancer Drug Screen. Data for the sgs1 mgt1 strain (AID 161);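 further: 0% = growth of cultures given vehicle only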; conditions: S. cerevisiae sgs1 mgt1 strain, at 50.0 µM, active compounds read high
Method in brief: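 Percent growth inhibition was derived by comparing compound-exposed mutant yeast with vehicle-exposed cultures. The strain carries alterations in DNA damage repair.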

[4] = NCI Yeast Anticancer Drug Screen. Data for the cln2 rad14 strain (AID 165);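 further: 0% = growth equal to vehicle treated cultures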; conditions: S. cerevisiae cln2 rad14 strain, at 50.0 µM, active compounds read high
Method in brief: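 Growth inhibition, relative to vehicle-treated controls, is the read-out. The test organism is a yeast strain with defined genetic alterations, cln2 rad14.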

[5] = NCI Yeast Anticancer Drug Screen. Data for the bub3 strain (AID 167); conditions: S. cerevisiae bub3 mutant strain, at 50.0 µM, active compounds read high
Method in brief: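 Whole-cell yeast assay. The mutant strain was incubated with compounds, and growth inhibition was determined by comparison with vehicle-treated cells.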

[6] = NCI Yeast Anticancer Drug Screen. Data for the mlh1 rad18 strain (AID 175); conditions: S. cerevisiae mlh1 rad18 strain growth inhibition; at 50.0 µM; active compounds read high
Method in brief: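 Cells of a genetically altered yeast strain, deficient in DNA damage repair, were treated with compound. Their growth was then compared with that of vehicle-treated cultures to give inhibition.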

Row | SMILES | growth inhibition [1] | growth inhibition [2] | growth inhibition [3] | growth inhibition [4] | growth inhibition [5] | growth inhibition [6]
1 | COC1=C2CC(C)CC(OC)C(O)C(C)/C=C(\C)C(OC(N)=O)C(OC)/C=C\C=C(/C)C(=O)NC(=C(C=NC(C)(C)C)C1=O)C2=O (centres undefined) | 9.15% (inactive) | 23.2% (inactive) | 23.2% (inactive) | 46.1% (inactive) | 6.4% (inactive) | 18.5% (inactive)
2 | CC1=CC(O)CC(C)(C)C1/C=C/C(C)=C/C=C/C(C)=C/C=C/C=C(C)/C=C/C=C(C)/C=C/C1=C(C)CC(O)CC1(C)C (centres undefined) | 14.4% (inactive) | -15.4% (inactive) | 22.6% (inactive) | 16.4% (inactive) | -30.9% (inactive) | -37.1% (inactive)
3 | CCOC(=O)/C(Cc1nc2ccccc2[nH]c1=O)=N\O | -0.5% (inactive) | 9.95% (inactive) | 5.65% (inactive) | 50.4% (inactive) | -4.45% (inactive) | 7.7% (inactive)
4 | CCNc1nc2c(N)ncnc2n1C1OC(CO)C(O)C1O (centres undefined) | 12.8% (inactive) | -8.4% (inactive) | 6.45% (inactive) | -3.35% (inactive) | -0.1% (inactive) | -6.6% (inactive)
5 | Cc1ccc(C(=O)c2ccccc2Cc2ccc3ccccc3c2)cc1 | 13.8% (inactive) | 0.8% (inactive) | 6.3% (inactive) | 1.35% (inactive) | 61.2% (inactive) | -0.25% (inactive)
6 | O=[N+]([O-])c1ccc(Sc2cccs2)c([N+](=O)[O-])c1 | -12.8% (inactive) | 28.9% (inactive) | 18.9% (inactive) | 4.1% (inactive) | 13.9% (inactive) | 57% (inactive)
7 | CCCCCC(O)c1ccc2c(c1)OCO2 (centres undefined) | 13.8% (inactive) | 12.9% (inactive) | 10.4% (inactive) | 2.2% (inactive) | -8.85% (inactive) | 0% (inactive)
8 | O=S1(=O)c2ccccc2N2CCCc3cc(Cl)cc1c32 | -49.9% (inactive) | -23.1% (inactive) | -41.7% (inactive) | -3.35% (inactive) | -8.9% (inactive) | -4.15% (inactive)
9 | CC(=O)OC(C)N(C(C)=O)c1ncc([N+](=O)[O-])s1 (centres undefined) | -21.8% (inactive) | 2.4% (inactive) | -2.95% (inactive) | -14.3% (inactive) | 46.5% (inactive) | 4.55% (inactive)
10 | Cc1ccc(S(=O)(=O)N(CCOS(C)(=O)=O)CCOS(C)(=O)=O)cc1 | 12.3% (inactive) | -13.2% (inactive) | -0.8% (inactive) | -2.1% (inactive) | 9.45% (inactive) | 5.25% (inactive)
11 | CCCn1c(CC)nc([N+](=O)[O-])c1Sc1ncn[nH]1 | -14.7% (inactive) | -23.1% (inactive) | -7.1% (inactive) | 9.1% (inactive) | -5.6% (inactive) | -11.5% (inactive)
12 | CCSC(N)=Nc1ccccc1 (tested in a mixture with another compound) | 13.2% (inactive) | 9.5% (inactive) | 21.8% (inactive) | 13.3% (inactive) | 12.1% (inactive) | 18.1% (inactive)
13 | NC(N)=NC(N)=NCc1ccccc1 | 5.45% (inactive) | -2.45% (inactive) | 4.3% (inactive) | 12.7% (inactive) | 1.85% (inactive) | 0.85% (inactive)
14 | CCOC(=O)c1c(NN)n[nH]c1C | 8.95% (inactive) | 13.2% (inactive) | 24.4% (inactive) | 4% (inactive) | 7.1% (inactive) | 8.85% (inactive)
15 | CCCCOC(=O)c1cc2ccccc2oc1=O | 34.5% (inactive) | 9.9% (inactive) | 25.1% (inactive) | 15.7% (inactive) | 27.2% (inactive) | 34% (inactive)
16 | N#CCCN(CCC#N)c1ccc(/C=C2\N=C(CN3C(=O)c4ccccc4C3=O)OC2=O)cc1 | -20.1% (inactive) | 4.25% (inactive) | 7.05% (inactive) | 11.3% (inactive) | 0.05% (inactive) | 7.55% (inactive)
17 | COc1nc(C(=O)O)c(Cl)c(OC)c1Cl | -34.6% (inactive) | -21.8% (inactive) | -40.5% (inactive) | -4.95% (inactive) | -39.6% (inactive) | -35% (inactive)
18 | C=C(C)[C@@H]1CC[C@@H]2C(=CC[C@]3(C)C([C@H](C)CC/C=C(/C)C(=O)O)CC[C@@]23C)[C@@]1(C)CCC(=O)O (some centres undefined) | 15.6% (inactive) | -4.95% (inactive) | -0.85% (inactive) | 14.4% (inactive) | 4.05% (inactive) | -63.2% (inactive)
19 | COC(=O)c1ccccc1C1CN=NC12Cc1c(C)ccc(C)c1C2=O (centres undefined) | 9.5% (inactive) | 7% (inactive) | 16.9% (inactive) | 14.2% (inactive) | 3.55% (inactive) | 29.9% (inactive)
20 | NNC(=O)C(=O)N/N=C(\CCC(=O)Nc1ccc(Cl)cc1)Cc1nc2ccccc2s1 | 28.2% (inactive) | 28.2% (inactive) | 30.4% (inactive) | 9.65% (inactive) | 12.3% (inactive) | 36.2% (inactive)

Row | SMILES | growth inhibition [1] | growth inhibition [2] | growth inhibition [3] | growth inhibition [4] | growth inhibition [5] | growth inhibition [6]
21 | O=C(O)c1cc(N2C(=O)c3ccc4c5ccc6c7c(ccc(c8ccc(c3c48)C2=O)c75)C(=O)N(c2ccc(O)c(C(=O)O)c2)C6=O)ccc1O | -8.4% (inactive) | 10% (inactive) | 3.2% (inactive) | 34% (inactive) | 1.65% (inactive) | 26.3% (inactive)
22 | COc1ccc(-c2cc(=O)c3c([nH]2)CCCC3)cc1 | -10.9% (inactive) | -6.95% (inactive) | -11.2% (inactive) | -16.8% (inactive) | -4.3% (inactive) | 5.55% (inactive)
23 | CCCCCCCCCCCCCCCCCC(=O)Oc1c(C(C)(C)C)cc([N+](=O)[O-])c(C)c1[N+](=O)[O-] | 98.2% (active) | 99.2% (active) | 98.8% (active) | 98.9% (active) | 99.2% (active) | 98.2% (active)
24 | CN(C)/C=C/c1nnnn1-c1ccc(I)cc1 | 4.5% (inactive) | 12.9% (inactive) | 24.8% (inactive) | 7.45% (inactive) | 28.8% (inactive) | 34.6% (inactive)
25 | O=C(O)Cn1ccc(=O)c2c([N+](=O)[O-])cccc21 | 27.2% (inactive) | 16.1% (inactive) | 0.35% (inactive) | 5.3% (inactive) | 8.55% (inactive) | -51.6% (inactive)
26 | Cc1ccc(CSCc2c(CSCc3ccc(C)cc3)c(CSCc3ccc(C)cc3)c(CSCc3ccc(C)cc3)c(CSCc3ccc(C)cc3)c2CSCc2ccc(C)cc2)cc1 | -6% (inactive) | 0.9% (inactive) | 5.8% (inactive) | 29.8% (inactive) | 1.75% (inactive) | 6.85% (inactive)
27 | CC(C)(C)OC(=O)c1cccc(C(=O)OC(C)(C)C)c1 | 0.6% (inactive) | 41.6% (inactive) | 32.2% (inactive) | -9.7% (inactive) | 39.1% (inactive) | 17.3% (inactive)
28 | CC(=O)C1CCC2C3CC=C4CC(O)C=CC4(C)C3CCC12C (centres undefined) | 7.6% (inactive) | 22.1% (inactive) | 11.2% (inactive) | -1.65% (inactive) | 5.1% (inactive) | 17.9% (inactive)
29 | CCCCCC#CC(=O)OCC | 0.6% (inactive) | -0.9% (inactive) | -6.25% (inactive) | 10.1% (inactive) | -11.9% (inactive) | 15.8% (inactive)
30 | COc1ccc(/C=C/C(=O)c2sc(NC(=S)NC(=O)c3ccccc3F)nc2C)cc1OC | 21.1% (inactive) | 8.5% (inactive) | 37.6% (inactive) | 30.1% (inactive) | 30.9% (inactive) | 22.9% (inactive)
31 | N#CCCN(CCC#N)c1ccc(/C=C2\N=C(COc3ccc(Cl)cc3Cl)OC2=O)cc1 | -12.9% (inactive) | -10% (inactive) | -14.8% (inactive) | 0.7% (inactive) | 6.8% (inactive) | -4.3% (inactive)
32 | CCCC(C)(CCC)OC(=O)Nc1cccc2ccccc12 | -3% (inactive) | -4.2% (inactive) | -4.4% (inactive) | -10.7% (inactive) | 6.95% (inactive) | 15.2% (inactive)
33 | O=S(=O)(O)c1cc2cc(S(=O)(=O)O)c(O)cc2cc1O | -20.6% (inactive) | -7.55% (inactive) | -1.35% (inactive) | 3.55% (inactive) | -0.25% (inactive) | -7.9% (inactive)
34 | CCc1ccc(OC/C=C(\C)CCC2OC2(C)CC)cc1 (centres undefined) | -4.15% (inactive) | 4.5% (inactive) | 19.8% (inactive) | 4% (inactive) | 32% (inactive) | -2.8% (inactive)
35 | O=c1[nH]c(=O)n(COCCO)cc1-c1ccccc1 | -8.75% (inactive) | -5.65% (inactive) | 1.9% (inactive) | 5.75% (inactive) | -1.25% (inactive) | -2.9% (inactive)
36 | O=c1oc2ccccc2c2c1Sc1ccccc1N2 | -0.95% (inactive) | -22% (inactive) | 17% (inactive) | 12.8% (inactive) | 2.05% (inactive) | -9.1% (inactive)
37 | COCCOCOC(C)(C)[C@H](CCO)O[Si](c1ccccc1)(c1ccccc1)C(C)(C)C | 91.9% (active) | 96.5% (active) | 37.6% (inactive) | 91.6% (active) | 91.4% (active) | 95.8% (active)
38 | CCOC(=O)c1cnc(SC)nc1Nc1cccc(Cl)c1Cl | 1.15% (inactive) | 99% (active) | 35.9% (inactive) | 98.1% (active) | 98.8% (active) | 25.1% (inactive)
39 | COc1cccc(/C=C2\SC(=S)N(/C=C3\C(=O)Oc4ccccc4C3=O)C2=O)c1O | 12.2% (inactive) | 40.1% (inactive) | 59% (inactive) | 50.6% (inactive) | 12.8% (inactive) | 23.6% (inactive)
